According to PubChem BioAssay (NCATS):
Records with an inconclusive call do not appear. The source made the active and inactive calls. Calls come from the whole dose curve; as a rule, active = well fitted cell-killing curve with a large enough effect; inconclusive = small, poorly fitted or top-dose-only effect, or effect the other way; inactive = no such curve, though single readings can be large or run the other way.

Assay: Quantitative High-Throughput drug screen in 47 multiple myeloma cell lines against the NCATS MIPE library collection: MMM1_PLB cell viability assay (AID 1918976); note: nearly all actives have a fitted effect of over 35% in size
Details: MMM1 myeloma cells viability, CellTiter-Glo, 48 h; series mostly up to 45.8 µM
From the text: PI: Beverly A. Mock Ph.D.
Laboratory of Cancer Biology and Genetics,
Center for Cancer Research, National Cancer Institute,
National Institute of Health, Bethesda, Maryland
Drug resistance and disease progression are common in multiple myeloma (MM) patients, underscoring the need for new therapeutic combinations. […] We hypothesized that effective combinations would reduce MYC expression and enhance p16 activity. […] These preclinical data identify potentially useful drug combinations for evaluation in drug-resistant MM and reveal potential mechanisms of combined drug sensitivity.
Described herein is the primary MIPE qHTS used to cherrypick compounds. Validated compounds were then further tested for potential synergistic activiy.
[1] Peat TJ, Gaikwad SM, Dubois W, Gyabaah-Kessie N, Zhang S, Gorjifard S, Phyo Z, Andres M, Hughitt VK, Simpson RM, Miller MA, Girvin AT, Taylor A, Williams D, D'Antonio N, Zhang Y, Rajagopalan A, Flietner E, Wilson K, Zhang X, Shinn P, Klumpp-Thomas C, McKnight C, Itkin Z, Chen L, Kazandijian D, Zhang J, Michalowski AM, Simmons JK, Keats J, Thomas CJ, Mock BA. Drug combinations identified by high-throughput screening promote cell cycle transition and upregulate Smad pathways in myeloma. Cancer Lett. 2023 Aug 1;568:216284. doi: 10.1016/j.canlet.2023.216284. Epub 2023 Jun 24. PMID: 37356470; PMCID: PMC10408729.
SEQUENCE No. (e.g., 1, 2, 3, etc.); […] (e.g., Cells, Incubation, Reagent, etc.); VALUE and DESCRIPTION.
1; Cells; 5 uL; white, solid bottom 1536-well Greiner assay plate.
2; Compounds; 23 nL; Kalypsis pin tool (Wako USA) equipped with a 1536-well pin head to transfer to the assay plates.
3; Incubation; 48 hours; 37C incubation.
4; Reagent;5uL; CellTiter Glo (Promega).
5; Detector; 425V; Luminescence; Viewlux PerkinElmer.
NOTES (numbers refer to Sequence numbers above)
1. The cell-based screening methods employed in this study were like those previously published. Briefly, the corresponding myeloma cell lines were screened in 1,536-well plates with 500 cells, 5-uL per well for inhibition of cell viability (assessed by measuring ATP levels with CellTiterGlo).
2. NCATS MIPE 4.0 library of approved and investigational drugs were added using the Kalypsis pin tool. Wells treated with DMSO only for 100% viability and media only for 0% viability were used as controls.
3. The assay plates were covered and incubated for 48 hours in a 37C, 5% CO2 incubator with controlled humidity.
4. After 48 hours, CellTilter-GloTM luminescent substrate mix (Promega) reagent was added to the assay plate and plates we incubated for 5 min at room temperature.
5. Signal was measured as median relative luminescence units on a ViewLux (PerkinElmer) multiplate reader.
[1] Heske CM, Davis MI, Baumgart JT, Wilson K, Gormally MV, Chen L, Zhang X, Ceribelli M, Duveau DY, Guha R, Ferrer M, Arnaldez FI, Ji J, Tran HL, Zhang Y, Mendoza A, Helman LJ, Thomas CJ. Matrix Screen Identifies Synergistic Combination of PARP Inhibitors and Nicotinamide Phosphoribosyltransferase (NAMPT) Inhibitors in Ewing Sarcoma. Clin Cancer Res. 2017 Dec 1;23(23):7301-7311. doi: 10.1158/1078-0432.CCR-17-1121. Epub 2017 Sep 12. PMID: 28899971; PMCID: PMC6636827.
Potency is the fitted concentration of half-maximal effect.

SMILES	Potency
O=C(N[C@@H](c1ccccc1)[C@@H]1CCCCN1)c1cccc(C(F)(F)F)c1Cl	1.32 µM (active)
CC(=O)Nc1ccc([C@H](C)C(=O)Nc2ncc(C(C)C)s2)cc1	6.62 µM (active)
Cc1ccc(C(=O)Nc2cccc(C(F)(F)F)c2)cc1Nc1nc(-c2cccnc2)nc2c1cnn2C	16.6 µM (active)
Cc1nc(N)sc1-c1ccnc(Nc2ccc(N3CCOCC3)cc2)n1	20.9 µM (active)
CC(C)=CC[C@@H](O)C1=CC(=O)c2c(O)ccc(O)c2C1=O	1.05 µM (active)
CC(C)(C)C(=O)Oc1ccc2c(c1)nc(NC(=O)c1cccc([N+](=O)[O-])c1)n2CCCO	13.2 µM (active)
CC(C(=O)O)c1ccc(-c2ccccc2)c(F)c1 (stereo not given)	1.87 µM (active)
Cc1ccccc1C(C(=O)NC1CCCCC1)N(C(=O)Cn1ccnc1C)c1cccc(F)c1 (stereo not given)	10.5 µM (active)
CC(C)[C@H](CO)Nc1nc(Nc2ccc(C(=O)O)c(Cl)c2)c2ncn(C(C)C)c2n1	23.5 µM (active)
CCC(=O)NC[C@H](Cc1ccc(OCCc2nc(-c3ccccc3)oc2C)cc1)NC(C)=CC(=O)c1ccc(C(F)(F)F)cc1	20.9 µM (active)
CC[C@H]1OC(=O)[C@H](C)C(=O)[C@H](C)[C@@H](O[C@H]2O[C@H](C)C[C@H](N(C)C)[C@@H]2O)[C@](C)(OC)C[C@@H](C)C(=O)[C@H](C)[C@H]2N(CCCCn3cnc(-c4cccnc4)c3)C(=O)O[C@]12C	18.7 µM (active)
C[C@]12CC[C@@H]3c4ccc(O)cc4C[C@@H](CCCCCCCCCS(=O)CCCC(F)(F)C(F)(F)F)[C@H]3[C@H]1CC[C@H]2O (stereo not given in full)	18.7 µM (active)
Nc1ncnc2c1nc(Cl)n2[C@@H]1O[C@H](CO)[C@@H](O)[C@@H]1O	18.7 µM (active)
NS(=O)(=O)c1cccc2c1C(=O)c1cccc(O)c1C2=O	0.264 µM (active)
CC[C@@]1(O)C[C@H](O[C@H]2C[C@H](N(C)C)[C@H](O[C@H]3C[C@H](O)[C@H](O[C@H]4CCC(=O)[C@H](C)O4)[C@H](C)O3)[C@H](C)O2)c2c(cc3c(c2O)C(=O)c2c(O)cccc2C3=O)[C@@H]1C(=O)OC	0.296 µM (active)
C[C@@H]1CCN(C(=O)CC#N)C[C@H]1N(C)c1ncnc2[nH]ccc12	inactive
O=C1NC(=O)C(=Cc2cccc(C(F)(F)F)c2)S1	23.5 µM (active)
N#CC1(c2ccc(NC(=O)c3cccnc3NCc3ccncc3)cc2)CCCC1	18.7 µM (active)
CC(=O)N(C)C1(c2ccccc2)CCN(CCC[C@]2(c3ccc(Cl)c(Cl)c3)CCCN(C(=O)c3ccccc3)C2)CC1	20.9 µM (active)
O=C(Nc1cc(Cl)cc2c1[nH]c1cnccc12)c1cccnc1	11.8 µM (active)

SMILES	Potency
Oc1ccc(C2CCN(c3ccnc4ccccc34)CC2)cc1O	9.35 µM (active)
CS(=O)(=O)N(Cc1ccco1)CC(O)Cn1c2ccccc2c2ccccc21 (stereo not given)	20.9 µM (active)
CC(C)OC(=O)CCCC=CC[C@@H]1[C@H](C=C[C@@H](O)COc2cccc(C(F)(F)F)c2)[C@H](O)C[C@@H]1O	14.8 µM (active)
COc1ccc(Cc2nccc3cc(OC)c(OC)cc23)cc1OC	23.5 µM (active)
O=c1cc(-c2ccc(O)cc2)oc2cc(O)cc(O)c12	18.7 µM (active)
COc1cc2c(cc1OC)CN(CCc1ccc(NC(=O)c3cc(OC)c(OC)cc3NC(=O)c3cnc4ccccc4c3)cc1)CC2	2.35 µM (active)
NC(CO)(CO)CCc1ccc(Sc2cccc(OCc3ccccc3)c2)cc1Cl	23.5 µM (active)
CC1(C)CCC(CN2CCN(c3ccc(C(=O)NS(=O)(=O)c4ccc(NCC5CCOCC5)c([N+](=O)[O-])c4)c(Oc4cnc5[nH]ccc5c4)c3)CC2)=C(c2ccc(Cl)cc2)C1	0.166 µM (active)
O=C(O)[C@H]1O[C@H](Oc2cc3oc(-c4ccccc4)cc(=O)c3c(O)c2O)[C@H](O)[C@@H](O)[C@H]1O	20.9 µM (active)
C[C@H](NC(=O)c1sccc1OCc1ccc(Cl)cc1)c1ccccc1	16.6 µM (active)
CC(C)OC(=O)C(C)(C)Oc1ccc(C(=O)c2ccc(Cl)cc2)cc1	18.7 µM (active)
O=C1NC(=O)C(=Cc2ccc3nccnc3c2)S1	8.12 µM (active)
NC(=O)c1cnc(-c2ccc(C3(N)CCC3)cc2)c(-c2ccccc2)c1	0.743 µM (active)
CNC(=O)c1ccccc1Sc1ccc2c(C=Cc3ccccn3)n[nH]c2c1	20.9 µM (active)
CC=CC(=O)N(CC)c1ccccc1C	3.72 µM (active)
O=C(O)c1ccc(-c2cc3cccnc3c(-c3ccc4nonc4c3)n2)cc1	26.4 µM (active)
O=C(CCN1CCN(C(=O)OCc2cc(Cl)cc(Cl)c2)CC1)c1ccc2[nH]c(=O)oc2c1	10.5 µM (active)
O=C(O)C=Cc1ccc(O)c(O)c1	7.43 µM (active)
O=C1NC(=O)C(=Cc2ccc3c(c2)OC(F)(F)O3)S1	10.5 µM (active)
O=C1C(Cl)=C(NCCN2CCOCC2)C(=O)c2ncccc21	2.96 µM (active)
